PubChem BioAssay (EPA / NIEHS)
Inconclusive results are not listed. The source made the active and inactive calls. Rule for the calls: active = hit-call score of the fitted dose curve at least 0.9, where 1 is the maximum; inconclusive = response in the unintended direction; inactive = score below 0.9.

target: Estrogen receptor (Homo sapiens) (UniProt P03372); experiment: NVS_NR_hER: NovaScreen (NVS) Nuclear Receptor Binding Assay for human Estrogen Receptor (ER) (AID 2283348)
How it was run: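 Radiodetection of ligand displacement in a lysate-based, cell-free format using MCF7 extracts, read at 18 hours. Duplicate 25 uM primary testing, then concentration series for actives.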

Chain of Estrogen receptor (Homo sapiens) (P03372 whole entry, looked up, the tested form may be a part): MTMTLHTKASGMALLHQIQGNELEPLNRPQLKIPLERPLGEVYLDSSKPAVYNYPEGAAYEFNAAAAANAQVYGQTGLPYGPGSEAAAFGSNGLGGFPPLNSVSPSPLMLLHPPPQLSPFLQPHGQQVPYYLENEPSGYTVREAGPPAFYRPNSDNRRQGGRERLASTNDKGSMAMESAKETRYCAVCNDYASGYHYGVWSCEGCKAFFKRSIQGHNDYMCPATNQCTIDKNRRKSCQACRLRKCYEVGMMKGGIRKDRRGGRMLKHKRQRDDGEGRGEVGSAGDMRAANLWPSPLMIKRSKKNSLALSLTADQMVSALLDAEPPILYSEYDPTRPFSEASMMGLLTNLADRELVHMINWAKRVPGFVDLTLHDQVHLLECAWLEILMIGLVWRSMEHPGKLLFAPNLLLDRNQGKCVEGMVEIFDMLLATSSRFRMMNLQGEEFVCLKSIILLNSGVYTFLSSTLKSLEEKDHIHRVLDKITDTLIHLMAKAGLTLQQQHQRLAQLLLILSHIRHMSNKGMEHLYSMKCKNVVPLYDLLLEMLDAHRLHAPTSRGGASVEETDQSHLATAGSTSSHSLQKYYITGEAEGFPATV

Structure (SMILES) | outcome
Nc1ccc(Br)cc1 | inactive
O=C(NC(=O)c1c(F)cccc1F)Nc1cc(Cl)c(Oc2ncc(C(F)(F)F)cc2Cl)c(Cl)c1 | inactive
CCCCCCCCCCCCBr | inactive
CCCCC(CC)C(=O)Cl (centres undefined) | inactive
CC(C)(C)c1cc([N+](=O)[O-])cc(C(C)(C)C)c1O | inactive
O=C(Nc1ccc(Br)cc1)c1cc(Br)cc(Br)c1O | inactive
O=C(Cl)OCCOCCOC(=O)Cl | inactive
O=S1OC[C@@H]2[C@H](CO1)[C@]1(Cl)C(Cl)=C(Cl)[C@@]2(Cl)C1(Cl)Cl (some centres undefined) | inactive
C=CC(=O)OCC(COC(=O)C=C)(COC(=O)C=C)COC(=O)C=C | inactive
OC(c1ccc(Cl)cc1)(c1ccc(Cl)cc1)c1cccnc1 | inactive
O=[N+]([O-])c1c2ccccc2cc2ccccc12 | inactive
Oc1ccc(Cc2ccc(O)cc2)cc1 | inactive
O=S(=O)(Oc1ccc(Cl)cc1)c1ccc(Cl)cc1 | inactive
CC(=Cc1ccccc1)[N+](=O)[O-] | inactive
c1csc(-c2ccc(-c3cccs3)s2)c1 | inactive
CCCCCCCCCCCCCCC(Br)C(=O)O (centres undefined) | inactive

target: Estrogen receptor (Homo sapiens) (UniProt P03372); experiment: OT_ER_ERaERa_1440: Odyssey Thera (OT) 24-hour HEK293T Protein-Complementation Assay for Estrogen Receptor-alpha/-alpha Homodimer (AID 2283349);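 note: hits raise fluorescence above DMSO for agonists and antagonists alike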
How it was run: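 Stably transfected HEK293T; ERα LBD homodimer PCA. 24 h dosing, fluorescence intensity read, gain-of-signal vs DMSO.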

Structure (SMILES) | outcome
CCN(CCO)CCO | inactive
C=CCN=C=S | inactive
O=C(NC(=O)c1c(F)cccc1F)Nc1cc(Cl)c(OC(F)(F)C(F)C(F)(F)F)cc1Cl (centres undefined) | inactive
CNC(=O)O/N=C/C(C)(C)S(C)(=O)=O | inactive
O=C(NC(=O)c1c(F)cccc1F)Nc1ccc(Cl)cc1 | inactive
CCCSP(=S)(OCC)Oc1ccc(SC)cc1 (centres undefined) | inactive
O=CCCl | inactive
CCOc1ccc(N)cc1 | inactive
N#Cc1cccnc1 | inactive
O=C(O)COc1ccc(Cl)cc1 | inactive
N#CCC#N | inactive
Cc1cc(Cl)ccc1OC(C)C(=O)O (centres undefined) | inactive
O=S1OC[C@@H]2[C@H](CO1)[C@]1(Cl)C(Cl)=C(Cl)[C@@]2(Cl)C1(Cl)Cl (some centres undefined) | inactive
CC(C)=CC1C(C(=O)OCc2cccc(Oc3ccccc3)c2)C1(C)C (centres undefined) | inactive
CC(=Cc1ccccc1)[N+](=O)[O-] | inactive

target: Estrogen receptor (Homo sapiens) (UniProt P03372); experiment: OT_ER_ERaERa_0480: Odyssey Thera (OT) 8-hour HEK293T Protein-Complementation Assay for Estrogen Receptor-alpha/-alpha Homodimer (AID 2283351);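 note: rise in fluorescence from reassembled reporter fragments on ERα LBD homodimer in nucleus or whole cell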
How it was run: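 Cells were treated for 8 hours, then imaged on a laser scanning plate cytometer. Complementation of reporter fragments fused to the human ERα ligand-binding domain (residues 310-547) in HEK293T gave fluorescence, and gain of signal over vehicle was fitted.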

Structure (SMILES) | outcome
CCN(CCO)CCO | inactive
C=CCN=C=S | inactive
O=C(NC(=O)c1c(F)cccc1F)Nc1cc(Cl)c(OC(F)(F)C(F)C(F)(F)F)cc1Cl (centres undefined) | inactive
CNC(=O)O/N=C/C(C)(C)S(C)(=O)=O | inactive
O=C(NC(=O)c1c(F)cccc1F)Nc1ccc(Cl)cc1 | inactive
CCCSP(=S)(OCC)Oc1ccc(SC)cc1 (centres undefined) | inactive
O=CCCl | inactive
CCOc1ccc(N)cc1 | inactive
N#Cc1cccnc1 | inactive
O=C(O)COc1ccc(Cl)cc1 | inactive
N#CCC#N | inactive
Cc1cc(Cl)ccc1OC(C)C(=O)O (centres undefined) | inactive
O=S1OC[C@@H]2[C@H](CO1)[C@]1(Cl)C(Cl)=C(Cl)[C@@]2(Cl)C1(Cl)Cl (some centres undefined) | inactive
CC(C)=CC1C(C(=O)OCc2cccc(Oc3ccccc3)c2)C1(C)C (centres undefined) | inactive
CC(=Cc1ccccc1)[N+](=O)[O-] | inactive

target: Estrogen receptor (Homo sapiens) + Estrogen receptor beta (Homo sapiens) (UniProt P03372+Q92731); experiment: OT_ER_ERaERb_0480: Odyssey Thera (OT) 8-hour HEK293T Protein-Complementation Assay for Estrogen Receptor-alpha/-beta Heterodimer (AID 2283352)
How it was run: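 Human HEK293T cells were treated for 8 hours and receptor heterodimerisation was detected through reconstitution of a fluorescent reporter split between ER-alpha and ER-beta ligand-binding domains. Activity was analysed as gain of signal against DMSO.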

Chain of Estrogen receptor (Homo sapiens) + Estrogen receptor beta (Homo sapiens) (P03372 whole entry, looked up, the tested form may be a part): as above
Chain of Estrogen receptor (Homo sapiens) + Estrogen receptor beta (Homo sapiens) (Q92731 whole entry, looked up, the tested form may be a part): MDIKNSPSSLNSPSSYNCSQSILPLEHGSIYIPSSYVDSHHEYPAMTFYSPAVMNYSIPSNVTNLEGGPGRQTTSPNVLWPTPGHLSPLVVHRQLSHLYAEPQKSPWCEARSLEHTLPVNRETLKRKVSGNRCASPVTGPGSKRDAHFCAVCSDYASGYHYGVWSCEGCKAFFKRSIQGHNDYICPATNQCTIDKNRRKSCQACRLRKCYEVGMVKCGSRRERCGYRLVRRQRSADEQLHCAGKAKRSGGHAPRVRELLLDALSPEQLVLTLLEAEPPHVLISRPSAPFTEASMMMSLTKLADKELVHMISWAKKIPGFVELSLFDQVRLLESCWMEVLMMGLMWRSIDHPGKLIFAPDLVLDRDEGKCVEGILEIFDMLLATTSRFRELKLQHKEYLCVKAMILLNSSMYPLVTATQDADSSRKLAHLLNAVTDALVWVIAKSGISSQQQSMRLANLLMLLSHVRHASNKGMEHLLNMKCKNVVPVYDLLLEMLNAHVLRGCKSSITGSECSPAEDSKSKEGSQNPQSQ

Structure (SMILES) | outcome | AC50
CCN(CCO)CCO | inactive | –
O=C(NC(=O)c1c(F)cccc1F)Nc1cc(Cl)c(OC(F)(F)C(F)C(F)(F)F)cc1Cl (centres undefined) | inactive | –
CNC(=O)O/N=C/C(C)(C)S(C)(=O)=O | inactive | –
O=C(NC(=O)c1c(F)cccc1F)Nc1ccc(Cl)cc1 | inactive | –
CCCSP(=S)(OCC)Oc1ccc(SC)cc1 (centres undefined) | – | 22.7 µM (active)
O=CCCl | inactive | –
CCOc1ccc(N)cc1 | inactive | –
O=C(O)COc1ccc(Cl)cc1 | inactive | –
N#CCC#N | inactive | –
Cc1cc(Cl)ccc1OC(C)C(=O)O (centres undefined) | inactive | –
CC(C)=CC1C(C(=O)OCc2cccc(Oc3ccccc3)c2)C1(C)C (centres undefined) | inactive | –
N#CCCC(Br)(C#N)CBr (centres undefined) | inactive | –
CC(=Cc1ccccc1)[N+](=O)[O-] | inactive | –
